Results taken from PubChem BioAssay.
Activity calls are given as the source filed them.

Tests used:
[1] = system: PRMT1 (protein arginine N-methyltransferase 1); assay: small molecules binding arginine methyltransferase PRMT1 – biochemical, small-molecule microarray, 635 nm fluorescence, primary screen (AID 1088); details: higher = more signal;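 note: binding of Prmt1 protein to compounds spotted on small-molecule microarray slides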
[2] = growth effects on S. cerevisiae YJM789 – YJM789 clinical isolate, OD600, 24 h, basal, primary screen (AID 1089); details: higher = more signal, called active from +8 up or from −8 down;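 note: growth of clinical yeast isolate S. cerevisiae YJM 789 seeded 1000 cells per well; test concentration not given here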
[3] = S. pombe growth modifiers, basal conditions – strain 972, OD600, 24 h, no modulator, primary screen (AID 1090);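 note: basal condition with compound alone and no growth modifier present; test concentration not given here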; details: S. pombe 972 growth, higher = more signal, called active from +8 up or from −8 down
[4] = budding yeast growth modifiers under rapamycin – strain BY4716, OD600, 96 h, primary screen (AID 1091); note: test concentration not given here; details: S. cerevisiae BY4716 + rapamycin, higher = more signal, called active from +8 up or from −8 down
[5] = biological target: Torsin-1A-interacting protein 2 (Homo sapiens) (UniProt Q8NFQ8); assay: small molecules binding lysate-expressed LULL1 – cell lysate, human LULL1 lysate, 635/667 nm fluorescence, primary screen (AID 1092); details: small-molecule microarray, hLULL1 lysate binding, 635 nm fluorescence; higher = more signal;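 note: probe is lysate of COS7 cells overexpressing human LULL1; score merges per-feature 667 nm fluorescence with signal-to-noise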
Sequence of Torsin-1A-interacting protein 2 (Homo sapiens) (Q8NFQ8 whole entry, looked up): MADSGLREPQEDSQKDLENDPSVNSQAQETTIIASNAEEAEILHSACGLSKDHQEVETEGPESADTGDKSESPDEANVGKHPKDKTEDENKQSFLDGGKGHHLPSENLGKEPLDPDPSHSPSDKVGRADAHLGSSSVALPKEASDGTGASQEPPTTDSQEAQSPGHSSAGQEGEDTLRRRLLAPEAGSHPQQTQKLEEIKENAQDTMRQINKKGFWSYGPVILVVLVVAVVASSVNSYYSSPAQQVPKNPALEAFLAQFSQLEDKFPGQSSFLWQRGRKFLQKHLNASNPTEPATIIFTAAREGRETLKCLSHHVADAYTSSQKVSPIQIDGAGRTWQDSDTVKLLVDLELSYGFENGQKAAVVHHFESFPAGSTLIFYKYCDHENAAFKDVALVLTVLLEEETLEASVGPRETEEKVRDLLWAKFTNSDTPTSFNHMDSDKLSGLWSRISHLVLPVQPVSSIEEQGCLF

[6] = optical density change of DRC41 E. coli – strain DRC41, OD650, 24 h, E. coli filamentation project, primary screen (AID 1093);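 note: MC1000 strain lacking acrAB efflux and sulA so SOS filamentation is blocked; test concentration not given here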; details: E. coli DRC41 growth, higher = more signal, called active from +8 up or from −8 down
[7] = probe aLefty2 binding to arrayed compounds – biochemical, biotinylated probe, 635/667 nm fluorescence, primary screen (AID 1094); details: small-molecule microarray, higher = more signal;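 note: score merges spot fluorescence near 667 nm with spot signal-to-noise ratio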
[8] = system: Noggin (protein binding on small-molecule microarray); assay: small molecules binding Noggin protein – biochemical, 635/667 nm fluorescence, primary screen (AID 1095); details: 635 nm fluorescence, higher = more signal;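 note: score merges 667 nm feature fluorescence with signal to noise over triplicate slides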
[9] = biological target: Neurogenic locus notch homolog protein 3 (Homo sapiens) (UniProt Q9UM47); assay: small molecules binding NOTCH3 protein – biochemical, 635/667 nm fluorescence, primary screen (AID 1096); details: small-molecule microarray, 635 nm fluorescence, higher = more signal
Sequence of Neurogenic locus notch homolog protein 3 (Homo sapiens) (Q9UM47 whole entry, looked up): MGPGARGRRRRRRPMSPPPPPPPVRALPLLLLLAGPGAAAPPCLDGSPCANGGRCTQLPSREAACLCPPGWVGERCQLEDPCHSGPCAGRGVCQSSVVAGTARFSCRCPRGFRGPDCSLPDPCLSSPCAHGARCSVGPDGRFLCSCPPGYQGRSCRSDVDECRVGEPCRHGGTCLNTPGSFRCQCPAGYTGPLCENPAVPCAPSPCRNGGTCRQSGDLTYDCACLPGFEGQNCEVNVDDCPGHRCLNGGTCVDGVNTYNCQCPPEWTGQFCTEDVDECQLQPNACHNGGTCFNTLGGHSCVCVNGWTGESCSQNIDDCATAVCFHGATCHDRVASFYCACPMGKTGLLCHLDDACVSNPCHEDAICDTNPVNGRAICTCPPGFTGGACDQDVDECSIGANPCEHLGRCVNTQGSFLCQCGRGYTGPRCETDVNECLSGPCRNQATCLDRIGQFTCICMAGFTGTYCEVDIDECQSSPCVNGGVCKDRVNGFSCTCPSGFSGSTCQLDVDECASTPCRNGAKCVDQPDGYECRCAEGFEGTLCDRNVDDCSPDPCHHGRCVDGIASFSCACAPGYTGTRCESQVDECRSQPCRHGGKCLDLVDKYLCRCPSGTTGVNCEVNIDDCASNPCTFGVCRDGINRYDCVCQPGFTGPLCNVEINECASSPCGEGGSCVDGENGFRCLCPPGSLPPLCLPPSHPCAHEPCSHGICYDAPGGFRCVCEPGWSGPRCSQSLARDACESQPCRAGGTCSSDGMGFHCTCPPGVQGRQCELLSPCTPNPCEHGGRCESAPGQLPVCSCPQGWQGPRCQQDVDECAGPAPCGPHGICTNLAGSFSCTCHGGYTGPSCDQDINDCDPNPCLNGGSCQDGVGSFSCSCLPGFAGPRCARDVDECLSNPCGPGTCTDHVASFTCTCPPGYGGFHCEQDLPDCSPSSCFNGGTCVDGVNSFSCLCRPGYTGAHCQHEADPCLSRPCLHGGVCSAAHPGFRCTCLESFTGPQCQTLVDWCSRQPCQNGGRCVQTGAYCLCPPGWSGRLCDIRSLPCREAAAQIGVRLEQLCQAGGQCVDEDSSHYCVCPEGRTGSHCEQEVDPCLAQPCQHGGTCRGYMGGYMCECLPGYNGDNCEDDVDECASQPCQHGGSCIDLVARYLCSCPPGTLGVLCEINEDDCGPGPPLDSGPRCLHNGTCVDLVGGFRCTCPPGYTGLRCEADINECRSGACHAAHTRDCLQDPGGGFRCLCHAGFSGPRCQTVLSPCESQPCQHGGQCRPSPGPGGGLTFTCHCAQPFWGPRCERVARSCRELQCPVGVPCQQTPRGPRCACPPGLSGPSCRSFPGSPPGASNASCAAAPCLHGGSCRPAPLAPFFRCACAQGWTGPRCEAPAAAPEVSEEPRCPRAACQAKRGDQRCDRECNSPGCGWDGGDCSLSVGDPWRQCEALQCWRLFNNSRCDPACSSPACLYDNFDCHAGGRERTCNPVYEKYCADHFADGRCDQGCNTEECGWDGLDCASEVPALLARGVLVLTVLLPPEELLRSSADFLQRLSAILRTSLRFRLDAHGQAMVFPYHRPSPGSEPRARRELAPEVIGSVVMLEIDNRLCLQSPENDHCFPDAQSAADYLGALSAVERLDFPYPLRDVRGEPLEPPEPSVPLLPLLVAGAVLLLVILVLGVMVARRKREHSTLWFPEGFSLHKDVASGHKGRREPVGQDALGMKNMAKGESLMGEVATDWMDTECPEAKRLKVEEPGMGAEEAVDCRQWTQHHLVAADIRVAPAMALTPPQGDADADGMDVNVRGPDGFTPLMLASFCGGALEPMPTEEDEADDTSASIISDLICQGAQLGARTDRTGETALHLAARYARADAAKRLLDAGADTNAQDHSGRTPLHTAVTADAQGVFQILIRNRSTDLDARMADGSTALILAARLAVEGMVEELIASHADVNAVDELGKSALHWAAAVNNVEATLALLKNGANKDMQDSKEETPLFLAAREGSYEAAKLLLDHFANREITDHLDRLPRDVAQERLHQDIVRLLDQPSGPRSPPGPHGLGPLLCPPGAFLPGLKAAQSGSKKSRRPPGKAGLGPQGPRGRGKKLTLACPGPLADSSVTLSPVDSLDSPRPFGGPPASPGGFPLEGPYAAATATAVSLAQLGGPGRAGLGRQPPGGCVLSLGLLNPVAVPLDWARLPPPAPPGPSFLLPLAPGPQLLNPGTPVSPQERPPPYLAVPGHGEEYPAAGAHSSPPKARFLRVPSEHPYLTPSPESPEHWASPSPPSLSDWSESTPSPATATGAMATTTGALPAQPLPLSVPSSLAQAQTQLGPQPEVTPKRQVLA

[10] = probe aEGFR binding to arrayed compounds – biochemical, biotinylated probe, 635/667 nm fluorescence, primary screen (AID 1097); details: small-molecule microarray, higher = more signal;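 note: probe is a biotinylated anti-EGFR antibody binding compounds printed on slides; score combines fluorescence near 667 nm and signal to noise of each spot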
[11] = system: Plasmodium falciparum Sir2 (PF13_0152, Sir2A); assay: Plasmodium falciparum Sir2A binding compounds – biochemical, small-molecule microarray, 635 nm fluorescence, primary screen (AID 1098); details: fluorescence 635 nm, higher = more signal;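 note: score merges spot fluorescence intensity with its signal-to-noise ratio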
[12] = probe aDKK1 binding to arrayed compounds – biochemical, biotinylated probe, 635/667 nm fluorescence, primary screen (AID 1099); details: small-molecule microarray, higher = more signal;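 note: score merges 667nm spot fluorescence with signal to noise across triplicate slides; reference of the scale not given here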
[13] = probe aCHRDL2 binding to arrayed compounds – biochemical, biotinylated probe, 635/667 nm fluorescence, primary screen (AID 1100); details: small-molecule microarray, higher = more signal
[14] = change in splice reporter luminescence, either direction, cell-based, HEK293, spliceosome inhibition project, primary screen (AID 1101); details: HEK293 splicing luciferase reporter, 24 h, higher = more signal, called active from +8 up or from −8 down;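 note: HEK293 cells carrying a splicing-competent luciferase reporter gene; test concentration not given here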
[15] = biological target: Fibroblast growth factor 10 (Homo sapiens) (UniProt O15520); assay: compounds binding fibroblast growth factor 10 – biochemical, small-molecule microarray, 635 nm fluorescence, primary screen (AID 1102); details: FGF10 binding, fluorescence 635 nm, higher = more signal
Sequence of Fibroblast growth factor 10 (Homo sapiens) (O15520 whole entry, looked up): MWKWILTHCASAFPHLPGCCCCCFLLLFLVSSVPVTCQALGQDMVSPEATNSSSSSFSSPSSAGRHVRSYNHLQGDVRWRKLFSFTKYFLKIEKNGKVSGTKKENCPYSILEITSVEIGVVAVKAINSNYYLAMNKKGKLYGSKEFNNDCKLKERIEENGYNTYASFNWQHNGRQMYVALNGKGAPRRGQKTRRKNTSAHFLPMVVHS

[16] = system: glycogen synthase kinase-3 (GSK3A per assay name; protocol says GSK3B); assay: compounds binding glycogen synthase kinase-3 – biochemical, small-molecule microarray, 635 nm fluorescence, GSK3A, primary screen (AID 1103); details: fluorescence 635 nm, higher = more signal; note: the record names both GSK3A and GSK3B
[17] = biological target: Epidermal growth factor receptor (Homo sapiens) (UniProt P00533); assay: compounds binding epidermal growth factor receptor – biochemical, small-molecule microarray, 635 nm fluorescence, primary screen (AID 1104); details: EGFR binding, higher = more signal;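 note: score merges 667 nm emission intensity with spot signal to noise over triplicate slides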
Sequence of Epidermal growth factor receptor (Homo sapiens) (P00533 whole entry, looked up): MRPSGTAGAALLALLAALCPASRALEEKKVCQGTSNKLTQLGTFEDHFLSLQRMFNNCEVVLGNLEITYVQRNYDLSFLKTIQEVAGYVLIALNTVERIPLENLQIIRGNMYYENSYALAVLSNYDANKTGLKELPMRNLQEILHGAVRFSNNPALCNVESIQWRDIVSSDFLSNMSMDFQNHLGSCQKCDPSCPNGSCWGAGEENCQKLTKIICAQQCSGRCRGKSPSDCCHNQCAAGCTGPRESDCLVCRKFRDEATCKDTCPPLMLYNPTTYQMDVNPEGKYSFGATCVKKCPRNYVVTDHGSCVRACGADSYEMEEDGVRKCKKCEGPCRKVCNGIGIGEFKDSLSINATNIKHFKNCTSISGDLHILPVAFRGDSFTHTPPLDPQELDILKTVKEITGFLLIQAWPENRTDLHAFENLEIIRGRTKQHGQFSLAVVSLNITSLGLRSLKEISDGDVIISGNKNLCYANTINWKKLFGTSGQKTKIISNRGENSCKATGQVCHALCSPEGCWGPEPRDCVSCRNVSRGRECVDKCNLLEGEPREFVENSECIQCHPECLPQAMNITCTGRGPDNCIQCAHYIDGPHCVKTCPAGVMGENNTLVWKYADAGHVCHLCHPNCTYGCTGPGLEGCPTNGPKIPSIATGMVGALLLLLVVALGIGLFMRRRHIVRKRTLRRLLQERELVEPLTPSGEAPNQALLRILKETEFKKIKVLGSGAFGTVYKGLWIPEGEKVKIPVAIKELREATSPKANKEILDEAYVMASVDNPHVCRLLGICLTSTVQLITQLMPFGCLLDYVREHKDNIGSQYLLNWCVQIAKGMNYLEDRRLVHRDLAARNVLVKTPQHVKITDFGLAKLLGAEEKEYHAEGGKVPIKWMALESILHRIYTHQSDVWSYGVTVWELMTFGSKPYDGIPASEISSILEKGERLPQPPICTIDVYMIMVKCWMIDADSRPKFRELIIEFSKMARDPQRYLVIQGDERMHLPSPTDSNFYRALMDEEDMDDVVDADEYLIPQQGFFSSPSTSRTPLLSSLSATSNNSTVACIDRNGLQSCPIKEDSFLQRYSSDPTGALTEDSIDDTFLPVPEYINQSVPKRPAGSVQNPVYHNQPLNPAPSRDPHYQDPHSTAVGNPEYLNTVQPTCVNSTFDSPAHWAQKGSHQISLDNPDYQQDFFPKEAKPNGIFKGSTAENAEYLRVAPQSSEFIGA

[18] = biological target: Follistatin-related protein 3 (Homo sapiens) (UniProt O95633); assay: compounds binding follistatin-related protein 3 – biochemical, small-molecule microarray, 635 nm fluorescence, primary screen (AID 1105); details: FSTL3 binding, higher = more signal;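 note: score merges emission near 667 nm and signal to noise per printed spot across three slides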
Sequence of Follistatin-related protein 3 (Homo sapiens) (O95633 whole entry, looked up): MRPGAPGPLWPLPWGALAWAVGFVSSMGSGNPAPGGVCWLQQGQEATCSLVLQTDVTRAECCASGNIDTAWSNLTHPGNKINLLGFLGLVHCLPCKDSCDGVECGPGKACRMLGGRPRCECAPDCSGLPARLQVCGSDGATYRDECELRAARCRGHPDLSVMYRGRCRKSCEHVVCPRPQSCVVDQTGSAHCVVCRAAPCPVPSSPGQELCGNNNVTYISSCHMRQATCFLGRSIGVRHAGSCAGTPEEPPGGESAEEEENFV

[19] = biological target: Dickkopf-related protein 1 (Homo sapiens) (UniProt O94907); assay: small molecules binding DKK1 protein – biochemical, small-molecule microarray, 635 nm fluorescence scan, primary screen (AID 1106); details: higher = more signal;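 note: score merges emission near 667 nm with signal to noise over three replicate slides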
Sequence of Dickkopf-related protein 1 (Homo sapiens) (O94907 whole entry, looked up): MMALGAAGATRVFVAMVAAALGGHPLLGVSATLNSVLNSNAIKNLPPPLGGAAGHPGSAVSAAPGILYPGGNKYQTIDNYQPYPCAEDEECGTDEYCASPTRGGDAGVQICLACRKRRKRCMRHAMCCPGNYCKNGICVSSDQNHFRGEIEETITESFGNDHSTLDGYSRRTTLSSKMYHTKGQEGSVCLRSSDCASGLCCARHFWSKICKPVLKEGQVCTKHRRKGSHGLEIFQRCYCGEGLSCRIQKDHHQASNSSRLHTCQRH

[20] = system: Inhibin beta A chain (activin A); assay: small molecules binding activin A – biochemical, small-molecule microarray, 635 nm fluorescence scan, primary screen (AID 1107); details: INHBA, higher = more signal;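 note: mouse activin A protein probed at 4.33 µg/mL on printed slides; score merges bound-protein fluorescence near 667 nm with spot signal-to-noise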

| SMILES | composite z-score [1] | z-score [2] | z-score [3] | z-score [4] | composite z-score [5] | z-score [6] | composite z-score [7] | composite z-score [8] | composite z-score [9] | composite z-score [10] | composite z-score [11] | composite z-score [12] | composite z-score [13] | z-score [14] | composite z-score [15] | composite z-score [16] | composite z-score [17] | composite z-score [18] | composite z-score [19] | composite z-score [20] |
| --- | --- | --- | --- | --- | --- | --- | --- | --- | --- | --- | --- | --- | --- | --- | --- | --- | --- | --- | --- | --- |
| COc1ccc([Si](C)(C)[C@@H]2[C@@H](CC(=O)N3CCC[C@H]3CO)O[C@]3(C(=O)N(Cc4cccc(N5C(=O)COc6ccccc65)c4)c4ccccc43)[C@H]2C)cc1 | 1.57 | -2.24 (inactive) | -0.185 (inactive) | -0.278 (inactive) | 1.77 | 0.222 (inactive) | -0.0198 | 0.942 | 0.757 | -0.165 | 0.911 | -0.0948 | 0.157 | -1.06 (inactive) | 0.723 | 0.746 | 0.447 | 0.579 | 0.173 | 0.615 |
| CC(CO)N1C(=O)[C@]2(C)C3C(=O)OCCC/C=C\[C@H]3OC23C=CCN(c2ccc(Cl)cc2)C(=O)[C@@H]13 (stereo not given in full) | -1.06 | 0.0276 (inactive) | -0.358 (inactive) | -0.14 (inactive) | -1.08 | 0.525 (inactive) | -0.152 | -0.554 | -0.162 | -0.165 | -0.714 | -0.0842 | 0.167 | -0.712 (inactive) | -0.39 | -0.558 | -0.558 | -0.798 | -0.0396 | -0.0439 |
| COc1ccc([Si](C)(C)[C@@H]2[C@@H](CCO)O[C@]3(C(=O)N(Cc4ccccc4)c4ccc(N5C(=O)c6cccc7cccc5c67)cc43)[C@H]2C)cc1 | 0.473 | 0.849 (inactive) | 1.97 (inactive) | 37.1 (active) | 0.984 | 0.89 (inactive) | -0.186 | -0.129 | -0.0162 | -0.177 | 1.42 | 0.0194 | 0.42 | -0.884 (inactive) | -0.231 | -0.642 | -0.0299 | -0.448 | -0.0876 | -0.344 |
| COCCOC(=O)N1C(=O)[C@@]2(c3cc(C#CCCO)ccc31)[C@H](C(=O)Nc1nc3ccccc3s1)[C@H]1C(=O)O[C@H](c3ccccc3)[C@H](c3ccccc3)N1[C@@H]2c1ccc(O)cc1 | 1.54 | 1.32 (inactive) | 0.663 (inactive) | 2.23 (inactive) | 2.79 | 0.467 (inactive) | 0.027 | 0.797 | 1.03 | 0.152 | 0.972 | 0.513 | 0.355 | -0.221 (inactive) | 1.16 | 1.34 | 0.989 | 1.43 | 0.957 | 0.211 |
| C=C[C@@H](OC)[C@H](OC(=O)Nc1ccc(OC)cc1)c1ccc(O)c(F)c1 | 0.882 | -1.48 (inactive) | -4.59 (inactive) | 0.144 (inactive) | 1.16 | 1.19 (inactive) | -0.183 | 0.638 | 0.0981 | -0.199 | 1.52 | -0.515 | -0.54 | -0.653 (inactive) | -0.076 | -0.242 | -0.459 | -0.0891 | 0.171 | 1.07 |
| COC(=O)[C@@]1(Cc2ccc(OC)cc2)[C@H]2c3cc(C(=O)N4CCCC4)n(CCc4c[nH]c5ccc(O)cc45)c3C[C@H]2CN1C(=O)c1ccccc1 | 0.66 | 0.277 (inactive) | 1.16 (inactive) | 0.687 (inactive) | 3.16 | 0.573 (inactive) | 0.379 | -0.0208 | 1.12 | 0.262 | 1.29 | 1.24 | 1.2 | 0.129 (inactive) | 1.06 | 0.778 | 0.309 | 1.13 | -0.32 | 1.51 |
| CCCCN1CC=CC23O[C@@H]4/C=C\CCCOC(=O)C4[C@H]2C(=O)N(CCO)[C@@H]3C1=O (stereo not given in full) | -0.328 | 0.812 (inactive) | -0.0784 (inactive) | -0.0859 (inactive) | 3.01 | 2.12 (inactive) | -0.212 | -1.03 | -0.968 | -0.385 | 1.77 | -0.356 | 0.644 | -0.817 (inactive) | -1.29 | -0.782 | -1.26 | -1.38 | -1.58 | -0.677 |
| CCOC(=O)C[C@H]1[C@H](OC(=O)Cc2ccc3c(c2)OCO3)[C@@H](NC(=O)c2ccc3ccccc3n2)c2cc(OCCCO)ccc2N1C(=O)c1ccccc1 | 0.299 | 0.131 (inactive) | -0.931 (inactive) | 0.336 (inactive) | 0.604 | 0.887 (inactive) | 0.0209 | 0.257 | 0.363 | -0.0039 | 0.153 | 0.0565 | -0.33 | -0.149 (inactive) | 0.445 | 0.0897 | 0.0654 | 0.73 | 0.283 | 0.696 |
| C=CCOC(=O)[C@@]1(Cc2ccccc2)C[C@H]2CO[C@H](c3ccc(OC)cc3)N2C1=O | 0.262 | -2.65 (inactive) | -3.58 (inactive) | 0.0326 (inactive) | 0.317 | 0.1 (inactive) | -0.126 | 0.224 | 0.408 | -0.15 | 0.335 | -0.0298 | -0.0084 | -0.543 (inactive) | 0.25 | -0.0535 | 0.201 | 0.2 | 0.286 | 0.351 |
| CCCC=C(CCC)[C@@H](NS(=O)(=O)CC12CCC(CC1=O)C2(C)C)c1ccc(C(=O)OC)cc1 (stereo not given in full) | 0.788 | -0.723 (inactive) | -0.005 (inactive) | -0.909 (inactive) | 3.78 | 0.0623 (inactive) | 0.0672 | -0.132 | 0.408 | 0.471 | 0.765 | 0.615 | 0.143 | -0.422 (inactive) | 0.5 | 0.233 | 0.273 | 0.337 | 0.336 | -0.0344 |
